Reference: ChEMBL document CHEMBL3433997, “St. Jude Leishmania screening dataset” (2016)

Target: Hexose transporter 1 (Plasmodium falciparum) (UniProt O97467)
Test: ST_JUDE_LEISH: Cytotoxicity at 2uM final concentration against transgenic Leishmania Mexicana promastigotes LmPfHT that are glucose transport deficient and complemented with the Plasmodium falciparum hexose transporter. Activity is measured by DNA content using SYBR green in vitro
Format: functional

Structure (SMILES)	inhibition [%]
CCOc1cc(C(=O)NCCCN2CCN(c3cccc(Cl)c3)CC2)ccc1-c1nc2cc(Cl)c(F)cc2[nH]1	-0.11
COc1cc(Cc2cnc(N)nc2N)ccc1OCC(=O)Nc1ccc(C)cc1	9.26
CCCC1N=C(N)N=C(N)N1c1ccc(C)cc1 (stereo not given)	2.51
COc1ccc2nccc([C@@H](O)CN3CCC(NCc4cc5ccccc5cn4)CC3)c2n1	17.3
Cc1cc2nc(-c3cccc(C(=O)NC4CCN(Cc5ccccc5)CC4)c3)[nH]c2cc1C	1.99
Cc1ccc(C(=O)Nc2cccc(CN3CCCN(Cc4ccc(O)cc4)CC3)c2)cc1	0.24
CCCc1cc(Cc2cnc(N)nc2N)cc(CCC)c1OC	1.27
O=C(/C=C/c1ccc(C(F)(F)F)cc1)NCCCCCN1CCN(C(=O)Nc2ccc(F)c(Cl)c2)CC1	2.52
O=c1cc(NCCCNCc2ccc(Cl)c(Cl)c2)[nH]c2cc(F)cc(F)c12	2.15
CS(=O)(=O)CCNc1nccc(N2CCc3ncnc(Nc4ccc(OCc5cccc(F)c5)c(Cl)c4)c3C2)n1	-1.97
COc1ccc2nccc([C@@H](O)CN3CCC(NCc4ccc5c(c4)N(C)C(=O)CO5)CC3)c2c1	0.25
Cc1ccc(-c2nnc(-c3ccc(C(=O)NC4CCN(Cc5ccc(C#N)cc5)CC4)cc3)o2)cc1Br	5.73
CCc1ccccc1-c1csc(C(=O)NCC2CCN(Cc3ccc(C(C)(C)C)cc3)C2)c1 (stereo not given)	4.94
N#Cc1ccc2[nH]cc(CN3CCC4(CC3)CN(CCNCc3ccccc3)C(=O)CO4)c2c1	-0.73
Cc1ccc(NC(C)C(=O)Nc2ccc(C#N)cc2)cc1S(=O)(=O)N1CCCCC1 (stereo not given)	71.8
c1ccc(CN2CCC(NCc3cccc(-c4cncc5ccccc45)c3)CC2)cc1	7.7
CCN1CCN(c2ccc(NC(=O)c3cc4c(C)nn(-c5ccccc5)c4s3)cc2C)CC1	3.9
NC(=O)c1ccc(C(=O)Nc2cccc(-c3cccc(-c4nc5cc(C(F)(F)F)ccc5[nH]4)c3)c2)cc1	5.6
C=CCOC(=O)O[C@@H]1[C@@H](OC(=O)OCC=C)[C@@H](OC)O[C@H](COC(c2ccccc2)(c2ccccc2)c2ccccc2)[C@H]1OC(=O)OCC=C	3.53
Cc1noc(C)c1-c1cccc(CNCc2ccc(-c3ccc(-c4nc5cc(C(F)(F)F)ccc5[nH]4)s3)cc2)c1	3.12

Structure (SMILES)	inhibition [%]
Cc1cc(Br)cnc1CCCCNc1cc(=O)c2ccccc2[nH]1	6.14
Cc1ccc(O)cc1Nc1ccnc2cc(-c3csc(CN4CCN(C)CC4)n3)ccc12	5.93
NCCNS(=O)(=O)c1ccc(-c2ccnc3[nH]c(-c4ccncc4)cc23)cc1	1.19
Cc1cc(NCCc2ccccc2)nc(NC(=N)Nc2ccc(Cl)cc2)n1	2.1
CC(C)(O)CC(C)(C)c1cc(Cl)ccc1O	5.76
CCCCc1ccc(C(=O)NC2CCN(C[C@H](O)c3ccnc4ccc(OC)cc34)CC2)cc1	65.3
O=C(Nc1ccc(-c2nc3ccccc3[nH]2)cc1)c1ccc(-c2cccc([N+](=O)[O-])c2)o1	-0.42
CCOc1ccc2[nH]c(C)cc(=NN=Cc3ccncc3)c2c1	0.8
COc1ccc(C(=O)Nc2nonc2-c2ccc(OC)c(OC)c2)cc1Cl	-0.18
CCOC(=O)Nc1cc(-c2csc(N=C(N)N)n2)cc([N+](=O)[O-])c1	0.58
Cc1cc(N[C@@H](CC(C)C)C(=O)Nc2ccccc2)nc(NCCc2ccc(F)cc2)n1	1.97
Cc1ccc(C)c(CC(=O)N2CCC(n3c(C)nc4ccc(F)cc43)CC2)c1	3.03
N#Cc1ccc(-c2ccc(C(=O)NCCCCN3CCC(c4cn(CCO)c5ccccc45)CC3)cc2)cc1	-0.13
O=C(Nc1ccc(OC2CCN(Cc3ccco3)C2)c(Cl)c1)c1ccc2ncccc2c1 (stereo not given)	-3.49
N#Cc1ccc(N/C(=N\c2ccc(-c3ccccc3)cc2)NC2CCCc3ccccc32)c(O)c1 (stereo not given)	0.81
Cc1ccc(-c2cncc(-c3cc(NC4CCN(Cc5ccccc5)CC4)nc(-c4ccccc4)n3)c2)cc1	2.36
CC(C)n1ncc2c3c(N)nc(N)nc3ccc21	1.69
COc1ccc(C(=O)N2CCN(c3ccc([N+](=O)[O-])c(NC4CC4)c3)CC2)cc1Br	14.1
Cc1cccc2nc(-c3ccc(-c4ccc(NC(=O)Nc5cccc(C#N)c5)cc4)s3)[nH]c12	6.92
Cc1cc(N2CCN(CC3CCN(C)CC3)CC2)nc(Nc2ccc(Br)cc2)n1	2.2

Target: Glucose transporter (Leishmania mexicana) (UniProt O61059)
Test: ST_JUDE_LEISH: Cytotoxicity at 2uM final concentration against transgenic Leishmania Mexicana promastigotes LmGT2 that are glucose transport deficient and complemented with the L. Mexicana glucose transporter 2. Activity is measured by DNA content using SYBR green in vitro
Format: functional

Structure (SMILES)	inhibition [%]
CCOc1cc(C(=O)NCCCN2CCN(c3cccc(Cl)c3)CC2)ccc1-c1nc2cc(Cl)c(F)cc2[nH]1	-0.18
COc1cc(Cc2cnc(N)nc2N)ccc1OCC(=O)Nc1ccc(C)cc1	8.92
CCCC1N=C(N)N=C(N)N1c1ccc(C)cc1 (stereo not given)	2.47
COc1ccc2nccc([C@@H](O)CN3CCC(NCc4cc5ccccc5cn4)CC3)c2n1	7.09
Cc1cc2nc(-c3cccc(C(=O)NC4CCN(Cc5ccccc5)CC4)c3)[nH]c2cc1C	1.84
Cc1ccc(C(=O)Nc2cccc(CN3CCCN(Cc4ccc(O)cc4)CC3)c2)cc1	-7.6
CCCc1cc(Cc2cnc(N)nc2N)cc(CCC)c1OC	-2.49
O=C(/C=C/c1ccc(C(F)(F)F)cc1)NCCCCCN1CCN(C(=O)Nc2ccc(F)c(Cl)c2)CC1	0.69
O=c1cc(NCCCNCc2ccc(Cl)c(Cl)c2)[nH]c2cc(F)cc(F)c12	3.08
CS(=O)(=O)CCNc1nccc(N2CCc3ncnc(Nc4ccc(OCc5cccc(F)c5)c(Cl)c4)c3C2)n1	-1.99
COc1ccc2nccc([C@@H](O)CN3CCC(NCc4ccc5c(c4)N(C)C(=O)CO5)CC3)c2c1	0.03
Cc1ccc(-c2nnc(-c3ccc(C(=O)NC4CCN(Cc5ccc(C#N)cc5)CC4)cc3)o2)cc1Br	4.37
CCc1ccccc1-c1csc(C(=O)NCC2CCN(Cc3ccc(C(C)(C)C)cc3)C2)c1 (stereo not given)	4.81
N#Cc1ccc2[nH]cc(CN3CCC4(CC3)CN(CCNCc3ccccc3)C(=O)CO4)c2c1	5.02
Cc1ccc(NC(C)C(=O)Nc2ccc(C#N)cc2)cc1S(=O)(=O)N1CCCCC1 (stereo not given)	58.8
c1ccc(CN2CCC(NCc3cccc(-c4cncc5ccccc45)c3)CC2)cc1	8.64
CCN1CCN(c2ccc(NC(=O)c3cc4c(C)nn(-c5ccccc5)c4s3)cc2C)CC1	-1.39
NC(=O)c1ccc(C(=O)Nc2cccc(-c3cccc(-c4nc5cc(C(F)(F)F)ccc5[nH]4)c3)c2)cc1	2.11
C=CCOC(=O)O[C@@H]1[C@@H](OC(=O)OCC=C)[C@@H](OC)O[C@H](COC(c2ccccc2)(c2ccccc2)c2ccccc2)[C@H]1OC(=O)OCC=C	4.42
Cc1noc(C)c1-c1cccc(CNCc2ccc(-c3ccc(-c4nc5cc(C(F)(F)F)ccc5[nH]4)s3)cc2)c1	0.04

Structure (SMILES)	inhibition [%]
Cc1cc(Br)cnc1CCCCNc1cc(=O)c2ccccc2[nH]1	4.81
Cc1ccc(O)cc1Nc1ccnc2cc(-c3csc(CN4CCN(C)CC4)n3)ccc12	5.57
NCCNS(=O)(=O)c1ccc(-c2ccnc3[nH]c(-c4ccncc4)cc23)cc1	0.62
Cc1cc(NCCc2ccccc2)nc(NC(=N)Nc2ccc(Cl)cc2)n1	-1.21
CC(C)(O)CC(C)(C)c1cc(Cl)ccc1O	4.82
CCCCc1ccc(C(=O)NC2CCN(C[C@H](O)c3ccnc4ccc(OC)cc34)CC2)cc1	76.8
O=C(Nc1ccc(-c2nc3ccccc3[nH]2)cc1)c1ccc(-c2cccc([N+](=O)[O-])c2)o1	-3.21
CCOc1ccc2[nH]c(C)cc(=NN=Cc3ccncc3)c2c1	-2.05
COc1ccc(C(=O)Nc2nonc2-c2ccc(OC)c(OC)c2)cc1Cl	-0.55
CCOC(=O)Nc1cc(-c2csc(N=C(N)N)n2)cc([N+](=O)[O-])c1	1.09
Cc1cc(N[C@@H](CC(C)C)C(=O)Nc2ccccc2)nc(NCCc2ccc(F)cc2)n1	1.72
Cc1ccc(C)c(CC(=O)N2CCC(n3c(C)nc4ccc(F)cc43)CC2)c1	2.07
N#Cc1ccc(-c2ccc(C(=O)NCCCCN3CCC(c4cn(CCO)c5ccccc45)CC3)cc2)cc1	0.2
O=C(Nc1ccc(OC2CCN(Cc3ccco3)C2)c(Cl)c1)c1ccc2ncccc2c1 (stereo not given)	0.71
N#Cc1ccc(N/C(=N\c2ccc(-c3ccccc3)cc2)NC2CCCc3ccccc32)c(O)c1 (stereo not given)	-0.07
Cc1ccc(-c2cncc(-c3cc(NC4CCN(Cc5ccccc5)CC4)nc(-c4ccccc4)n3)c2)cc1	1.96
CC(C)n1ncc2c3c(N)nc(N)nc3ccc21	2.51
COc1ccc(C(=O)N2CCN(c3ccc([N+](=O)[O-])c(NC4CC4)c3)CC2)cc1Br	12.6
Cc1cccc2nc(-c3ccc(-c4ccc(NC(=O)Nc5cccc(C#N)c5)cc4)s3)[nH]c12	8.07
Cc1cc(N2CCN(CC3CCN(C)CC3)CC2)nc(Nc2ccc(Br)cc2)n1	1.74
